High-throughput results deposited in PubChem by several laboratories.
The list is not random: actives were taken first. Their share in the collection is about 5.2%.
A3A deaminase: inhibitors of human APOBEC3A DNA deaminase; recombinant A3A, FAM/TAMRA ssDNA deamination fluorescence; inhibition, % at 20 µM; hit rate 0.41% among 330,000; AID 493011;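 active means at least 40% inhibition at 20 µM here, with at most 30% in a related deaminase screen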;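 further: plate controls were A3A with DMSO for no effect and wells lacking A3A enzyme for full effect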
A3G deaminase: inhibitors of human APOBEC3G DNA deaminase; Q9HC16; recombinant A3G, ssDNA deamination FAM/TAMRA fluorescence; inhibition, % at 20 µM; hit rate 0.28% among 330,000;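 active means inhibition of at least 40% at 20 µM, with no more than 30% in the related APOBEC3A deaminase screen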;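 further: plate controls were DMSO wells with A3G for no effect and wells lacking A3G enzyme for full effect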
Yeast superoxide: caloric restriction mimetics inhibiting age-related superoxide in yeast. S. cerevisiae aged cells, superoxide DHE fluorescence; active compounds read low. superoxide response (% of plate mean), % at 10 µM. hit rate 0.18% among 330,000. AID 2690;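 active means superoxide response under a set limit, about three screen SD below normal, cut at about 65% in these data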;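 further: yeast aged for seven days with compound at 30 °C before DHE staining; 100% = average MFI of all compound-treated wells on the plate with controls excluded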
CendR NRP1 mod: modulators of CendR peptide binding to human neuropilin-1. inhibition, % at 25 µM. FAM-RPARPAR peptide binding to NRP-1, fluorescence polarization. AID 602438. O14786. hit rate 0.85% among 360,000;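 active means inhibition or corrected inhibition above about 18%, plus a signal ratio from 0.5 to 1.5, limit read from the data, passing the limit was not always enough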
ALR H2O2 inh: blocks human ALR sulfhydryl oxidase activity; P55789; purified ALR, DTT oxidation, H2O2 HRP-luminol luminescence; inhibition, % (no concentration beside the values); hit rate 3.8% among 290,000;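 active means mean replicate inhibition above about 79%, with every replicate also reaching it, limit read from the data; inconclusive means only one of the two criteria met; inactive means mean below limit and not every replicate reaching it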
Target sequence (P55789 whole entry, looked up): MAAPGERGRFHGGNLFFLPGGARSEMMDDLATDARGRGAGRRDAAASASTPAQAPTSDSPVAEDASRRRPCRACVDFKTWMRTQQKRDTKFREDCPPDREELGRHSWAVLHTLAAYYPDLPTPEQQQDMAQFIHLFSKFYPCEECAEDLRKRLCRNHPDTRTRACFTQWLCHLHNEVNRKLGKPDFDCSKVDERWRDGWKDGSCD
PfM18AAP inh-1: blocks P. falciparum M18 aspartyl aminopeptidase; AID 1822; hit rate 1.2% among 290,000; inhibition, % at 7.35 µM; recombinant PfM18AAP, H-Glu-NHMec fluorogenic cleavage;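 active means inhibition above the campaign mean inhibition over all tested compounds plus 3 SD, cut at about 28% in these data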;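 further: 0% = plate median of test compound wells and 100% = 2 mM ZnCl2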
PfM18AAP inh-2: PfM18AAP inhibition, confirmation. shares compounds with PfM18AAP inh-1. recombinant PfM18AAP, H-Glu-NHMec fluorogenic cleavage. inhibition, % at 7.35 µM. hit rate 28% among 2,400;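 active means mean inhibition over replicate wells above the hit cutoff set for the earlier primary screen, cut at about 29% in these data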;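 further: 0% = median of test compound wells and 100% = 2 mM ZnCl2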
CTSL1 confirm: Cathepsin L (human) inhibition, confirmation | shares compounds with PfM18AAP inh-1 | purified cathepsin L1, Z-Leu-Arg-MCA fluorescence | inhibition, % at 5.96 µM | 2,400 tested, under 10 active;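 active means average inhibition across replicates above the hit cutoff set in the earlier primary screen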;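 further: 0% = median of test compound wells and 100% = Z-Phe-Ala-diazomethylketone 1 µM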
Target sequence (P07711 whole entry, looked up): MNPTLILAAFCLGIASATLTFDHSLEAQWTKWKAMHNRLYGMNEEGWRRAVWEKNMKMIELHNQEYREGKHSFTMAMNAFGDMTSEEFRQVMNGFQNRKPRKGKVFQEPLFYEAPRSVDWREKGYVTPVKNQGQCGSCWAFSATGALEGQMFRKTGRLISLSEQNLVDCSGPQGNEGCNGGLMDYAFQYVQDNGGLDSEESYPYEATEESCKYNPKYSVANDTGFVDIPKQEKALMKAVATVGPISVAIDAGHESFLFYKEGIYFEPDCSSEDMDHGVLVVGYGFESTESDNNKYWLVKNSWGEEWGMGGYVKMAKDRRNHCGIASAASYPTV
Numbers without * were called inactive; ? = inconclusive; / = no result given.

SMILES	A3A deaminase	A3G deaminase	Yeast superoxide	CendR NRP1 mod	ALR H2O2 inh	PfM18AAP inh-1	PfM18AAP inh-2	CTSL1 confirm
Cc1cccc(NC(=O)CSc2nc3[nH]ncc3c(=O)n2-c2ccccc2)c1	3	-3	99	/	1	36*	-2	3
O=c1cc2oc3cc(O)c(O)cc3c(-c3ccccc3[N+](=O)[O-])c-2cc1O	5	1	100	-14	4	59*	49*	-1
COc1ccc(COc2cc(-c3cccc(OC)c3)nc3ccc(NC(=O)c4ccc(C)cc4)cc23)cc1	-2	-9	113	8	/	-3	/	/
Cc1ccc(S(=O)(=O)NC(C)(C)CN2CCNCC2)cc1	-2	-8	92	10	-1	-9	/	/
O=C(NCc1ccccc1CN1CCCC1)c1cccc(N2CCCC2=O)c1	-1	2	87	-15	-6	/	/	/
O=C(C1=C(O)C(=O)N(CCN2CCOCC2)C1c1ccc([N+](=O)[O-])cc1)c1cc2ccccc2o1 (stereo not given)	-2	-1	82	-1	70	34*	-36	-1
CCOC(=O)[C@]12CCCC=C1N(CCC1=CCCCC1)C(=O)[C@H](CC(=O)NCCC(C)C)C2	/	/	/	20	/	/	/	/
O=C(Nc1ccc(NC(=O)c2cccs2)cc1)c1cccnc1	-2	-15	93	1	-5	0	/	/
COc1ccc(NC(=S)NNc2ccc([N+](=O)[O-])cc2S(=O)(=O)Nc2ccc(C)cc2C)cc1	-1	-5	88	-44	-2	39*	32*	2
O=C(CN1C(=O)C2C3C=CC(C3)C2C1=O)OCC(=O)c1ccc([N+](=O)[O-])cc1 (stereo not given)	-2	-3	104	1	/	42*	-19	0
COC(=O)c1cc(=O)n(CCc2ccc(OC)c(OC)c2)c(=Nc2ccc(F)c(Cl)c2)s1	-6	-9	87	8	/	0	/	/
Cc1cc(C)c2c(=O)n(CC(=O)NCCCN3CCN(c4ccccc4F)CC3)sc2n1	-4	53*	86	/	/	47*	-9	0
Cc1ccc(S(=O)(=O)c2nc(Nc3ccccc3C#N)sc2Cl)cc1	1	-8	94	-11	-4	0	/	/
COc1ccc(-c2cc(C(=O)Nc3ccc(C(N)=O)cc3)c3ccccc3n2)cc1OC	0	-5	83	-7	-6	-13	/	/
Cc1ccccc1C(=O)Nc1ccc(S(=O)(=O)N2CC(C)OC(C)C2)cc1 (stereo not given)	-2	-5	96	10	-1	1	/	/
COc1ccc(/C(=N\Nc2ccccc2C(=O)O)c2ccccc2)cc1	3	-4	76	12	99*	38*	-12	0
Nc1c(Cl)cc(-c2[nH]c3cc(C(=O)NCCO)ccc3c(=O)c2O)cc1Cl	0	-15	87	5	-3	40*	-4	1
CCOC(=O)c1[nH]c2ccc(Br)cc2c1NC(=O)CCN1CCC(C)CC1	3	-2	94	5	-8	2	/	/
COCCSc1ccccc1C(=O)NCCc1ccccc1	-3	-12	95	16	-8	12	/	/
O=C(CCC(=O)NNC(=O)COc1ccccc1)NCc1ccccc1	3	-2	99	-7	3	4	/	/
COc1ccc(NC(=O)COC(=O)c2cc(OC)c(OC)cc2NC(=O)c2ccco2)cc1OC	15	-2	113	9	-14	-14	/	/
O=C(NNC(=S)NC(=O)c1ccccc1[N+](=O)[O-])c1ccccc1[N+](=O)[O-]	-2	3	124	2	-2	9	/	/
Cc1[nH][nH]c(=O)c1C(c1c(C)[nH][nH]c1=O)c1cn(Cc2cccc3ccccc23)c2ccccc12	-3	5	108	-1	8	10	/	/
C/C(=N\Nc1nc(C)cc(-c2ccccc2)n1)c1ccc(C)o1	-1	-7	88	-18	5	52*	-34	-1
Clc1ccc(OCCN2CCN(c3ncnc4sccc34)CC2)cc1	2	1	95	5	0	-8	/	/
SMILES	A3A deaminase	A3G deaminase	Yeast superoxide	CendR NRP1 mod	ALR H2O2 inh	PfM18AAP inh-1	PfM18AAP inh-2	CTSL1 confirm
O=C(NNC(=O)c1cc(Cl)ccc1O)c1cccs1	-2	-4	103	9	/	35*	-5	-3
CC(C)(C)c1ccc(/C=N/Nc2nncn2N)cc1	-2	-7	99	4	-21	51*	-18	-1
CS(=O)(=O)N(CCC#N)Cc1ccc(C=O)o1	3	-6	103	14	1	-8	/	/
C/C(CC(=O)Nc1ccc([N+](=O)[O-])cc1)=N\NC(=O)c1ccccc1O	-9	-6	104	1	/	-2	/	/
CC(=O)NN1C(=O)/C(=C\c2ccccc2)SC1=S	1	2	97	-1	11	21	/	/
O=C1C(Cl)=C(O)C2(Cl)C(Cl)=C(Cl)C12Cl (stereo not given)	/	/	/	8	/	/	/	/
CCOc1c(Nc2ccccc2O)c(=O)c1=O	-3	0	102	-5	40	35*	-28	1
COc1ccc(/C=C(\C#N)C(=O)Nc2cc(S(=O)(=O)N3CCOCC3)ccc2N2CCCC2)cc1	4	33	103	9	-7	40*	0	-4
Cc1ccnc(Nc2nc(-c3ccc(O)cc3)cs2)c1	0	-6	97	2	38	9	/	/
CCc1nc(C)cn1S(=O)(=O)c1ccc2c(c1)OCCO2	/	/	/	7	/	/	/	/
CC(Sc1ncn[nH]1)C(=O)NCc1ccccc1 (stereo not given)	1	-2	76	-1	-16	35*	17	-1
O=C(NCCN1CCN(c2cccc(Cl)c2)CC1)c1ccc(CSc2nc3ccncc3[nH]2)cc1	1	-5	131	-3	2	-5	/	/
Cc1nnn(-c2nonc2N)c1C(=O)N/N=C/c1cccc2ccccc12	-1	-6	72	5	-10	-1	/	/
CCOC(=O)C1=C(C)NC2=C(C1c1ccc([N+](=O)[O-])cc1)S(=O)(=O)c1ccccc12 (stereo not given)	1	-1	90	-6	2	3	/	/
CCSc1ccccc1C(=O)Nc1ccc(S(=O)(=O)NC(C)=O)cc1	-6	-2	91	0	96*	32*	-33	5
Cc1ccc(C(=O)CSc2ccccn2)cc1	-2	-6	95	5	9	44*	-26	-6
O=C1NC(=O)C(c2ccccc2[N+](=O)[O-])=C1Nc1ccc(O)c(Cl)c1	5	5	82	8	99*	40*	-81	-4
CC(C)(C)NC(=O)C(=O)NC(=O)c1c(F)cccc1Cl	-1	-2	102	-3	2	-9	/	/
CCOC(=O)Cc1csc(NC(=O)NC2(C(F)(F)F)Oc3cc(Cl)c(Cl)cc3O2)n1	-2	-5	90	-20	98*	94*	73*	-3
COc1ccc(N(C)C(=O)c2ccc3c(Cl)c4c(nc3c2)CCCC4)c(OC)c1	1	4	118	-3	4	1	/	/
CCN1C(=O)c2ccccc2Sc2ccc(C(=O)O)cc21	-4	-4	109	3	-6	6	/	/
Cc1cccc[n+]1C1C(c2ccc([N+](=O)[O-])cc2)C(C#N)=C(C(=C=[N-])C#N)NC1(O)C1CC1 (stereo not given)	-1	0	86	10	47	4	/	/
